In the library only some 8.9% were active in any assay of this set; here they are far more common.
NPSR antag: neuropeptide S receptor (human) antagonism, cAMP | Q6W5P4 | CHO-NPSR cells, cAMP TR-FRET, antagonist mode | Potency, µM (highest dose often 38.3 µM), without a hit: at the highest dose activity change, negative = inhibition, most hits filed as inhibitors | 220,000 tested, 1% active | AID 1461; further: potency means the concentration at half of the fitted maximal effect; nearly all actives have a fitted effect of over 50% in size
HPGD block: HPGD (human) dehydrogenase inhibition; Potency, µM, inactives show top-dose activity change, negative = inhibition, hits mostly inhibitors; purified HPGD, NADH fluorescence kinetic, PGE2 substrate; 150,000 tested, 4.3% active; P15428; active means well fitted inhibition curve with a large enough effect, not every such curve was filed as active; inconclusive means small, poorly fitted or top-dose-only effect, or another doubt; inactive means no such curve, though single readings can be large or run the other way; further: potency means the concentration at half of the fitted maximal effect
Target sequence (P15428 whole entry, looked up): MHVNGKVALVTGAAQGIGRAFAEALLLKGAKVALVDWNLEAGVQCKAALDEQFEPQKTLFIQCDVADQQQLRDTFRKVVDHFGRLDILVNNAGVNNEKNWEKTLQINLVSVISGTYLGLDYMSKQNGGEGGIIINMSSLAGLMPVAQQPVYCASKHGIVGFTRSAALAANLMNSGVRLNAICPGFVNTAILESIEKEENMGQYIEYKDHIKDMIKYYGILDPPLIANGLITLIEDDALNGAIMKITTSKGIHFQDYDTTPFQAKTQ
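20 nM HPGD preincubated 15 min at room temperature with compound in 50 mM Tris-HCl pH 8, 0.01% Tween 20. Started with 1 mM NAD+ and 30 uM prostaglandin E2; NADH fluorescence (360/450 nm) read 5 times over 30-s intervals, last minus first.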
ALOX12 inhib: 12-hLO (ALOX12) enzyme inhibition. P18054. purified 12-hLO, xylenol orange hydroperoxide absorbance. Potency, µM (titrated, usually from 57.1 µM), for the others: at the top dose activity change, negative = inhibition, actives largely listed as inhibitors. 150,000 tested, 0.12% active. AID 1452; further: potency means the concentration at half of the fitted maximal effect; nearly all actives have a fitted effect of over 55% in size
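Xylenol orange chromogenic assay: hydroperoxide from 12hLO oxidises Fe(II), giving red-shifted Fe(III)-XO absorbance. Conditions: 150 nM enzyme, 40 uM arachidonic acid, 25 mM Hepes pH 7.0, 0.01% Triton X-100, 30 min, room temperature.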
ALDH1A1 inh: ALDH1A1 (human) enzyme inhibition | P00352 | Purified ALDH1A1, NADH fluorescence, propionaldehyde substrate | Potency, µM (series often up to 75.3 µM), for the others: at the top dose activity, negative = inhibition, hits mostly inhibitors | 220,000 tested, 7.3% active | AID 1030; active means well fitted inhibition curve with a large enough effect, not every such curve was filed as active; inconclusive means small, poorly fitted or top-dose-only effect, or another doubt; inactive means no such curve, though single readings can be large or run the other way;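 further: potency means the concentration at half of the fitted maximal effect; plate controls were no enzyme wells and a reference inhibitor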
IMPase inh: membrane-permeable compound that blocks inositol monophosphatase; P97697; CHO-M1 cells, IP1 accumulation, HTRF TR-FRET ratio; inhibition (IP1 accumulation), % at 46.1 µM; 120,000 tested, under 10 active; AID 901; active means well fitted curve in the direction sought with a large enough effect in the signal ratio, not every such curve was filed as active; inconclusive means small, poorly fitted or top-dose-only effect, or a change in a side signal; inactive means no such curve, though single readings can be large or run the other way; the % refers to the signal ratio;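 further: cells stimulated with carbachol in lithium chloride buffer; plate controls were DMSO basal wells for no effect and reference inhibitor wells for full effect; higher means more IMPase inhibition seen as more IP1 and lower FRET ratio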
Target sequence (P97697 whole entry, looked up): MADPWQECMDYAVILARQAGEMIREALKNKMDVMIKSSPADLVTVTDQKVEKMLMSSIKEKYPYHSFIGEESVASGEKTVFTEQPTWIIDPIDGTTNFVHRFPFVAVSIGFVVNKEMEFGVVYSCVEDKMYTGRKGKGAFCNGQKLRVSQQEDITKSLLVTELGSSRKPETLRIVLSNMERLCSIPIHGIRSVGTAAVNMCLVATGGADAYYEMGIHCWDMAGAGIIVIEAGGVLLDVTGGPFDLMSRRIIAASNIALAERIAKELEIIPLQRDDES
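Carbachol-driven Gq signalling in CHO-M1 cells (2000/well) generates IP1. Compounds that block IMPase raise IP1 and so reduce the FRET signal from Eu-anti-IP1 and d2-IP1 after a 10 min room-temperature lysis.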
IMPase Li inh: cell-permeable IMPase inhibitors with lithium potentiation | CHO-M1 cells, IP1 TR-FRET (IP-One), carbachol + lithium | Potency, µM (doses to about 59.4 µM), without a hit: at the highest dose activity, negative = IMPase inhibition, hits mostly inhibitors | 210,000 tested, 0.35% active | AID 1457;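 further: IP1 builds up when IMPase is blocked and the TR-FRET signal falls; potency means the concentration at half of the fitted maximal effect; plate controls were basal vehicle for no effect and high inhibitor control for full effect; nearly all actives have a fitted effect of over 50% in size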
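Lithium-sensitised IP1 accumulation assay; M1-expressing CHO cells treated 30 min at 37C with compound. Competitive antibody detection by time-resolved FRET followed a 10 min room-temperature lysis step.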
* = called active by the depositor; [ ] = remark or other dose. Unless noted, the call rests on the fitted dose curve; in most records, active means well fitted curve in the direction sought with a large enough effect; inconclusive means small, poorly fitted or top-dose-only effect, or another doubt; inactive means no such curve, though single readings can be large; an effect the other way counts as inactive or inconclusive. Unless noted, on the % scale 0 is the no-effect control and ±100 the full control effect.

For Cn1c(=O)c(Sc2ccccc2)c(O)c2ccccc21 the results were NPSR antag 13% and ALDH1A1 inh 25µM*.
Screening CCCCn1c(SCC(=O)c2ccc(O)c(O)c2)nc2ccsc2c1=O returned NPSR antag -9%[46.1 µM], HPGD block -5%, ALOX12 inhib -18%, ALDH1A1 inh inconclusive, IMPase inh -2 and IMPase Li inh 0%.
For Cc1ccc2cc(S(=O)(=O)NCCCN3CCOCC3)ccc2c1 the results were NPSR antag -27%, ALDH1A1 inh 2% and IMPase Li inh 6%.
Screening O=C1CSc2ccc(C(=O)NCCC3=CCCCC3)cc2N1 returned NPSR antag -11%[46.1 µM], HPGD block -6%, ALOX12 inhib 5%, ALDH1A1 inh 7%, IMPase inh 4 and IMPase Li inh -23%[38.3 µM].
CC(C)c1onc(C(=O)N2CCOCC2)c1[N+](=O)[O-] was read as NPSR antag 14%, ALDH1A1 inh 0% and IMPase Li inh -7%.
`Cc1cc(C)nc(SCSc2nc(C)cc(C)n2)n1` gave NPSR antag -2%[46.1 µM], HPGD block -21%, ALOX12 inhib 0%, ALDH1A1 inh 8%, IMPase inh 5 and IMPase Li inh 12%[38.3 µM].
`CCN(CC)S(=O)(=O)c1ccc(C(=O)/C=C/c2ccc(-c3ccc([N+](=O)[O-])cc3)o2)cc1` gave NPSR antag -14%.
Screening CC(C)CCNc1nc2ccccc2nc1NS(=O)(=O)c1cccs1 returned NPSR antag -4%.
For CCOC(=O)c1c(C)n(-c2ccc(C)cc2)c2c(C(C(C)=O)C(=O)O)c(Br)c(O)c(O)c12 (centres undefined) the results were NPSR antag 10µM*, HPGD block 18µM*, ALOX12 inhib inconclusive, ALDH1A1 inh inconclusive, IMPase inh 6 and IMPase Li inh 49%[38.3 µM].
For O=C(N/C(=C\c1ccc([N+](=O)[O-])cc1)C(=O)N1CCCCC1)c1ccccc1 the results were NPSR antag 8%, ALDH1A1 inh 2% and IMPase Li inh 7%.
Cc1cc(C)nc(SCC(=O)Nc2cccc(S(=O)(=O)N(C)C)c2)n1 was read as NPSR antag 14%, ALDH1A1 inh inconclusive and IMPase Li inh 1%.
For COc1nccnc1NS(=O)(=O)c1ccc(NC(=S)NC(=O)c2ccc(F)cc2)cc1 the results were NPSR antag -15%, HPGD block -11%, ALOX12 inhib inconclusive, ALDH1A1 inh 14µM* and IMPase Li inh -2%.
For O=C(CSc1nnc(-c2ccccn2)n1Cc1ccccc1)N1CCCC1 the results were NPSR antag -7%[46.1 µM], HPGD block 28µM*, ALOX12 inhib 9%, ALDH1A1 inh -11%, IMPase inh -6 and IMPase Li inh 6%.
`COc1ccc(C)cc1N(C(=O)c1cccc(F)c1)c1nc2ccccc2s1` gave NPSR antag -27%[46.1 µM], HPGD block -25%, ALOX12 inhib 1%, ALDH1A1 inh 2%, IMPase inh 4 and IMPase Li inh 5%.
Screening COc1ccc(NC(=S)NC(NC(=O)c2cccc(C)c2)C(Cl)(Cl)Cl)c([N+](=O)[O-])c1 (centres undefined) returned NPSR antag inconclusive, HPGD block -23%, ALOX12 inhib -12%, ALDH1A1 inh inconclusive, IMPase inh 10 and IMPase Li inh 13%.
For CCc1nc2c(nnn2Cc2ccc(F)cc2)c(=O)[nH]1 the results were NPSR antag -9%[46.1 µM], HPGD block 14µM*, ALOX12 inhib 6%, ALDH1A1 inh -8%, IMPase inh 2 and IMPase Li inh 30%[38.3 µM].
`COc1ccc(C(=O)NNC(=O)c2ccccc2[N+](=O)[O-])cc1` gave NPSR antag 34%, HPGD block 1%, ALOX12 inhib -2%, ALDH1A1 inh 8% and IMPase Li inh 0%.
